Screening data as filed in PubChem BioAssay.
AddAB inh: less growth of phage-infected E. coli with AddAB. AID 435030. E. coli expressing H. pylori AddAB, absorbance growth. 330,000 tested, 0.29% active. inhibition, % at 11.9 µM; in the data active means inhibition above about 12%
phage Ecoli inh: E. coli growth loss with phage present; inhibition, % at 11.9 µM; AID 651602; growth absorbance; 360,000 tested, 0.26% active; in the data active means inhibition above about 11%
Tat transport: inhibitors of E. coli Tat protein transport. E. coli MC4100 TorA-mCherry Tat export, fluorescence. AID 488895. 340,000 tested, 0.036% active. inhibition, % at 10 µM;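 active means mean replicate inhibition at least 50% and at least half of replicates individually reaching 50%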;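 further: exported cargo escapes ClpAP degradation while cytoplasmic cargo is degraded and loses fluorescence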
E coli growth-1: inhibitors of Escherichia coli growth; OD600, 23 h; hits give low values; OD600 absorbance (no concentration beside the values); 330,000 tested, 0.21% active; AID 1053175;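 active means OD600 absorbance below the run mean of sample wells minus 3.6 SD, in any replicate, cut at about 0.56 in these data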
E coli growth-2: reduces bacterial viability in AddAB counter-screen; E. coli V3065 growth, OD600 absorbance, 18 h; 330,000 tested, 0.27% active; inhibition, % at 11.9 µM;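 active means inhibition above the campaign's mean inhibition across all tested compounds plus 3 SD, cut at about 9.9% in these data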;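 further: uninfected addAB+ strain grown without phage in ampicillin broth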
AddAB conf: growth loss of T4-infected E. coli expressing H. pylori AddAB, confirmed; AID 488942; 880 tested, 64% active; shares compounds with AddAB inh; E. coli V3065 expressing H. pylori AddAB, T4 phage, OD; T4 phage with gene 2 nonsense mutations; inhibition, % at 11.9 µM;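 active means mean inhibition above a set limit taken from the earlier primary screen, cut at about 13% in these data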;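 further: higher means less bacterial growth since AddAB block lets phage replicate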
RecBCD counter: AddAB counter-screen: growth loss of RecBCD+ E. coli infected with mutant T4 phage; shares compounds with AddAB inh; E. coli V66 + mutant T4 phage, OD growth; inhibition, % at 11.9 µM; 880 tested, 73% active;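 active means mean inhibition above the mean of solvent-only control wells plus 3 SD, cut at about 4% in these data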;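 further: optical density read after an 18 h incubation at 37 °C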
bact viab count: counter-screen for AddAB inhibitors: inhibitors of bacterial viability. AID 488956. absorbance (AddAB counterscreen). shares compounds with AddAB inh. inhibition, % at 11.9 µM. 880 tested, 35% active; in the data active means inhibition above about 25%
RecBCD conf: growth loss of phage-infected V66 E. coli, RecBCD confirmation screen; shares compounds with phage Ecoli inh; inhibition, % at 11.9 µM; E. coli V66 + T4 2- phage, growth OD; 890 tested, 45% active;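 active means mean inhibition over triplicates exceeding the hit threshold derived in the original primary screen, cut at about 11% in these data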
Ecoli viability: counter-screen for RecBCD inhibitors: inhibitors of bacterial viability. inhibition, % at 11.9 µM. 890 tested, 29% active. E. coli viability, absorbance (OD) growth. shares compounds with phage Ecoli inh. AID 651983; in the data active means inhibition above about 20%;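 further: E. coli strain V66 grown with compound alone and no phage infection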
AddAB counter: growth loss of phage-infected AddAB E. coli, RecBCD counter-screen | shares compounds with phage Ecoli inh | E. coli expressing H. pylori AddAB + T4 phage, OD growth; gene 2 mutant T4, recBCD-deleted host | inhibition, % at 11.9 µM | 890 tested, 45% active;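 active means mean inhibition above the solvent-only control wells' mean plus 3 SD, cut at about 22% in these data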;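 further: higher means less bacterial growth from phage killing when AddAB is blocked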
A number is an active result; – = inactive; · = no result shown. Only some compounds are listed: those with a hit (about 0.5% of all), similar ones and a draw of the others.

SMILES	AddAB inh	phage Ecoli inh	Tat transport	E coli growth-1	E coli growth-2	AddAB conf	RecBCD counter	bact viab count	RecBCD conf	Ecoli viability	AddAB counter
O=[N+]([O-])c1cc2c(ccc3occc32)o1	·	101	·	·	·	·	·	·	102	103	102
O=C(Nc1ccc(Cl)cc1)NN1CCCCCC1	·	–	–	–	·	·	·	·	·	·	·
CN(C(=O)CON=Cc1ccc(Cl)cc1)c1ccccc1	·	·	·	–	·	·	·	·	·	·	·
Cc1ccc(C)c(S(=O)(=O)NN=Cc2ccc(F)cc2)c1	·	·	·	–	·	·	·	·	·	·	·
O=C(Nc1ccccc1)Nc1cccc(C(F)(F)F)c1	–	11.3	–	–	–	·	·	·	–	–	–
O=C1C2C3C=CC(CC3)C2C(=O)N1N=Cc1ccc(O)cc1 (stereo unspecified)	·	·	·	–	·	·	·	·	·	·	·
CNS(=O)(=O)c1cccc(C(=O)OCC(=O)Nc2ccc(Cl)cc2F)c1	–	–	–	–	–	·	·	·	·	·	·
CCCCCOc1ccc(CSC(=N)N)cc1[N+](=O)[O-]	13	13	–	0.53	13	15	9.7	–	–	–	–
C[C@@]12C(=O)N(CCc3c[nH]c4ccccc34)CC(=O)N1C1c3ccccc3OCC1C2c1ccccc1 (stereo partly specified)	·	·	·	–	·	·	·	·	·	·	·
O=C(NNC(=O)c1ccccc1O)c1cc2ccccc2o1	20	11	–	–	13	–	11	–	–	–	–
Cc1cc(C)c2c(N=NN(C)C)[nH]nc2n1	39	14	–	–	78	97	8.6	54	12	–	70
C=CCNC(=S)N/N=C(\C)c1ccccn1	31	38	–	·	30	31	29	25	27	34	32
COc1ccc(C=NNC(=O)c2cc(C34CC5CC(CC(C5)C3)C4)[nH]n2)cc1O	·	·	·	–	·	·	·	·	·	·	·
O=C(NNC(=O)c1ccco1)c1ccccc1	–	–	–	–	–	·	·	·	·	·	·
CCN(CC)c1ccc(/C=N/NC(=O)c2cccc(S(=O)(=O)Nc3ccccc3OC)c2)c(O)c1	32	28	–	·	33	21	26	–	19	24	28
Cc1onc(-c2c(Cl)cccc2Cl)c1C(=O)N/N=C(\N)COc1ccc(Cl)cc1	14	18	–	·	16	17	19	–	–	–	32
Cc1cccc(NC(=O)c2ccc([N+](=O)[O-])o2)n1	30	16	–	0.53	38	100	13	40	–	–	61
O=C1c2ccccc2NC(c2cccc(F)c2)N1Cc1ccccc1 (stereo unspecified)	–	–	–	–	–	·	·	·	·	·	·
CO[C@@]12[C@H](COC(N)=O)C3=C(C(=O)C(C)=C(N)C3=O)N1C[C@@H]1N[C@@H]12	15	–	–	·	14	77	16	70	·	·	·
Nc1nc(N)c2c(ccc3nccc32)[nH]1	93	96	–	·	95	97	91	102	101	103	102
CN1CCN(C(c2ccc(C(F)(F)F)cc2)c2ccc3cccnc3c2O)CC1 (stereo unspecified)	17	17	·	·	27	–	9.7	–	–	–	–
O=C(COC(=O)COc1ccccc1)Nc1ncc([N+](=O)[O-])s1	13	–	–	–	–	33	5.7	–	·	·	·
COc1cccc(NN=Cc2cccc(Br)c2O)c1	·	·	·	–	·	·	·	·	·	·	·
O=S1(=O)CCOCC(CC2CCCCC2)N1Cc1cccc(Cl)c1 (stereo unspecified)	·	·	·	–	·	·	·	·	·	·	·
Nc1nc(F)nc2c1ncn2[C@@H]1O[C@H](CO)[C@@H](O)[C@H]1O	75	68	–	·	75	74	64	77	70	63	78
